Data reported in PubChem BioAssay AID1159580 (chemical genetic matrix, 2015).
Values joined by “and” are separate entries in the source; they are usually repeats but may differ in a detail not shown here. Equal entries are not always repeated. The whole screen tested about 5,500 compounds, of which about 2,000 (36%) were called active. Roughly 18% stayed inconclusive and do not appear here. Some of the results follow. Unmarked numbers belong to inactive results. No stated cut-off is given here; in the data, active means normalized growth mostly below about 0.91 (no sharp cut-off); inconclusive means no clear call, values can overlap the other calls; inactive means mostly above about 0.92.

Assay: chemical genetic growth profiling, strain panel (AID 1159580);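 further: tested at 20 µM; growth read once vehicle control cultures reached saturation at 30 °C; 1 = growth at the plate median or of vehicle wells; lower values mean less growth of the strain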
Conditions: S. cerevisiae deletion strains, growth OD

With `O=c1cc(-c2cc(O)c(O)c(O)c2)oc2cc(O)cc(O)c12` the normalized growth (locus YAL013W, strain DEP1, hits give low values) was 0.997, the normalized growth (locus YAL021C, strain ccr4, hits give low values) was 0.901 (active) and the normalized growth (locus YAL026C, strain drs2, hits give low values) was 0.927. The normalized growth (locus YAL030W, strain snc1, hits give low values) was 1.01, the normalized growth (locus YBL061C, strain skt5, hits give low values) was 0.942 and the normalized growth (locus YBR009C, strain hhf1, hits give low values) was 0.95. The normalized growth (locus YBR021W, strain FUR4, hits give low values) was 1.07, the normalized growth (locus YBR023C, strain chs3, hits give low values) was 0.897 (active) and the normalized growth (locus YBR171W, strain sec66, hits give low values) was 1. For the same compound, the normalized growth (locus YBR229C, strain ROT2, hits give low values) was 0.988, the normalized growth (locus YBR231C, strain swc5, hits give low values) was 0.909 (active) and the normalized growth (locus YBR279W, strain paf1, hits give low values) was 0.935. For the same compound, the normalized growth (locus YCL011C, strain gbp2, hits give low values) was 0.946, the normalized growth (locus YCL016C, strain dcc1, hits give low values) was 0.94 and the normalized growth (locus YCL029C, strain bik1, hits give low values) was 0.988. It also gave a normalized growth (locus YCL061C, strain MRC1, hits give low values) of 0.942, a normalized growth (locus YCL069W, strain vba3, hits give low values) of 0.997 and a normalized growth (locus YCR088W, strain abp1, hits give low values) of 0.995. The normalized growth (locus YDL005C, strain med2, hits give low values) was 1.02, the normalized growth (locus YDL035C, strain GPR1, hits give low values) was 0.992 and the normalized growth (locus YDL040C, strain nat1, hits give low values) was 1.04. The normalized growth (locus YDL074C, strain BRE1, hits give low values) was 0.957, the normalized growth (locus YDL101C, strain DUN1, hits give low values) was 1.01 and the normalized growth (locus YDL134C, strain PPH21, hits give low values) was 1.05. For the same compound, the normalized growth (locus YDL185W, strain tfp1, hits give low values) was 0.941, the normalized growth (locus YDL192W, strain arf1, hits give low values) was 0.971 and the normalized growth (locus YDR001C, strain nth1, hits give low values) was 1.01. The normalized growth (locus YDR069C, strain doa4, hits give low values) was 0.855 (active), the normalized growth (locus YDR101C, strain arx1, hits give low values) was 1.01 and the normalized growth (locus YDR137W, strain rgp1, hits give low values) was 0.992. The normalized growth (locus YDR159W, strain sac3, hits give low values) was 1.05, the normalized growth (locus YDR162C, strain NBP2, hits give low values) was 1.03 and the normalized growth (locus YDR195W, strain ref2) was 1.05. For the same compound, the normalized growth (locus YDR297W, strain sur2, hits give low values) was 0.971, the normalized growth (locus YDR318W, strain mcm21, hits give low values) was 0.995 and the normalized growth (locus YDR334W, strain swr1, hits give low values) was 0.978. It also gave a normalized growth (locus YDR335W, strain msn5, hits give low values) of 0.986, a normalized growth (locus YDR388W, hits give low values) of 0.996 and a normalized growth (locus YDR392W, strain spt3, hits give low values) of 0.893. For the same compound, the normalized growth (locus YDR502C, strain sam2, hits give low values) was 0.984, the normalized growth (locus YEL003W, strain gim4, hits give low values) was 0.957 and the normalized growth (locus YEL037C, strain rad23, hits give low values) was 0.979. It also gave a normalized growth (locus YEL061C, strain CIN8 (second series), hits give low values) of 1, a normalized growth (locus YEL061C, strain CIN8, hits give low values) of 1 and a normalized growth (locus YER015W, strain faa2, hits give low values) of 0.984. It also gave a normalized growth (locus YER016W, strain bim1, hits give low values) of 1, a normalized growth (locus YER110C, hits give low values) of 0.996 and a normalized growth (locus YER111C, strain swi4, hits give low values) of 0.965. For the same compound, the normalized growth (locus YER155C, strain BEM2 (second series), hits give low values) was 0.938, the normalized growth (locus YER155C, strain BEM2, hits give low values) was 1.03 and the normalized growth (locus YER167W, strain BCK2, hits give low values) was 1.01. For the same compound, the normalized growth (locus YFR010W, strain ubp6, hits give low values) was 0.942, the normalized growth (locus YGL078C, strain dbp3, hits give low values) was 0.979 and the normalized growth (locus YGL086W, strain mad1, hits give low values) was 1.01. For the same compound, the normalized growth (locus YGL167C, strain pmr1, hits give low values) was 0.988, the normalized growth (locus YGL173C, strain kem1, hits give low values) was 0.967 and the normalized growth (locus YGL227W, strain vid30, hits give low values) was 1.01. The normalized growth (locus YGL240W, strain doc1, hits give low values) was 1.02, the normalized growth (locus YGL248W, strain PDE1, hits give low values) was 1.01 and the normalized growth (locus YGL253W, strain hxk2, hits give low values) was 0.948. The normalized growth (locus YGR135W, strain pre9, hits give low values) was 0.96, the normalized growth (locus YGR252W, strain gcn5, hits give low values) was 1 and the normalized growth (locus YHR013C, strain ard1, hits give low values) was 0.904. The normalized growth (locus YHR027C, strain rpn1, hits give low values) was 0.978, the normalized growth (locus YHR030C, strain SLT2, hits give low values) was 0.989 and 1.07 and the normalized growth (locus YHR079C, strain IRE1 (second series), hits give low values) was 1.02. The normalized growth (locus YHR079C, strain IRE1, hits give low values) was 1.06, the normalized growth (locus YHR094C, strain hxt1, hits give low values) was 1.02 and the normalized growth (locus YHR129C, strain ARP1, hits give low values) was 0.986. The normalized growth (locus YHR142W, strain chs7, hits give low values) was 0.911, the normalized growth (locus YHR200W, strain rpn10, hits give low values) was 0.97 and the normalized growth (locus YIL066C, strain RNR3, hits give low values) was 0.989. It also gave a normalized growth (locus YIL073C, strain SPO22, hits give low values) of 0.964, a normalized growth (locus YIL125W, strain kgd1, hits give low values) of 0.985 and a normalized growth (locus YIR030C, strain dcg1, hits give low values) of 1. The normalized growth (locus YJL092W, strain hpr5, hits give low values) was 0.996, the normalized growth (locus YJL095W, strain BCK1 (second series), hits give low values) was 0.95 and the normalized growth (locus YJL095W, strain BCK1, hits give low values) was 0.973 and 1.01. It also gave a normalized growth (locus YJL115W, strain asf1, hits give low values) of 1.01, a normalized growth (locus YJL129C, strain trk1, hits give low values) of 0.991 and a normalized growth (locus YJL134W, strain LCB3, hits give low values) of 0.994. It also gave a normalized growth (locus YJL154C, strain vps35, hits give low values) of 1.02, a normalized growth (locus YJL164C, strain tpk1, hits give low values) of 0.954 and a normalized growth (locus YJL166W, strain qcr8, hits give low values) of 0.957. For the same compound, the normalized growth (locus YJL168C, strain set2, hits give low values) was 0.998, the normalized growth (locus YJL187C, strain SWE1 (second series), hits give low values) was 0.974 and the normalized growth (locus YJL187C, strain SWE1, hits give low values) was 0.986. It also gave a normalized growth (locus YJR043C, strain POL32, hits give low values) of 1 and a normalized growth (locus YJR066W, strain TOR1, hits give low values) of 0.981.
